Test results published in PubChem BioAssay (NCI).
This is part of a sample that, as a whole, favours compounds with a hit. Of some 83,000 tested, about 20% had one in any assay.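 In brief: 96-well plates, 48 h treatment, single concentration, percent growth endpoint.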 Active and inactive are the calls of the source. Rule for the calls: active = growth percent below 10; inactive = the rest.

Key:
Test in all cases: NCI-60 one-dose screen, 48 h (100 = growth as untreated, 0 = no growth, -100 = all killed)
Settings in all cases: 10 µM unless noted
[1] = system: SR leukemia
[2] = system: OVCAR-8 ovarian
[3] = system: OVCAR-5 ovarian
[4] = system: OVCAR-4 ovarian
[5] = system: OVCAR-3 ovarian
[6] = system: HS 578T breast
[7] = system: NCI/ADR-RES ovarian
[8] = system: IGROV1 ovarian
[9] = system: SK-OV-3 ovarian
[10] = system: RPMI-8226 leukemia

Measured: growth

O=C(CC12CC3CC(CC(C3)C1)C2)NCCOCCOCCNC(=O)c1cc2c(o1)C(=O)c1ccccc1C2=O
active: [1] 9.52% | [2] -2.31% | [3] -96.9% | [4] -99.1% | [5] -40.8% | [6] -24.6% | [7] -24.6%

O=C1Nc2ccc(Cl)cc2/C1=N/N=C/c1c[nH]c2ccccc12
inactive: [1] 75.2% | [2] 76% | [3] 89.8% | [4] 67.8% | [8] 42.7% | [5] 76.5% | [7] 98.1%

O=C1CCC(N2C(=O)c3cccc(NCCCC4CCN(CCNC(=O)c5cc6c(o5)C(=O)c5ccccc5C6=O)CC4)c3C2=O)C(=O)N1 (stereo not drawn)
active: [2] 6.28% | [4] -99.3% | [8] -50.3% | [5] -90.9%
inactive: [1] 14.5% | [7] 20.4%

N=C(N)c1ccc(-c2ccc(-c3ccc(Cl)cc3Cl)o2)nc1
active: [1] 1.87% | [2] 1.36% | [5] -3.34% | [6] -15.2%
inactive: [3] 77.2% | [8] 25.4% | [7] 71.6%

CCCCCCCCCCCCCCCCCC1=NCCN1C(=O)OCCO
active: [1] -10.5% | [8] -35.3%
inactive: [2] 19.3% | [3] 68.1% | [9] 61.7% | [5] 76% | [6] 11.6% | [7] 51.4%

CC(C)(C)c1ccc(C(=O)Nc2sc3c(c2C(N)=O)CCC(=O)C3)cc1
active: [2] 8.88% | [4] -91.1% | [5] -78.8% | [6] -12% | [7] -0.603%
inactive: [1] 11.1% | [3] 12.3%

Cc1[nH]c(-c2nc3ccccc3[nH]2)c(C)c1C(=O)NNc1ccc(Cl)cc1
inactive: [1] 88.6% | [2] 90.2% | [3] 101% | [4] 88.2% | [8] 88% | [5] 98.4% | [7] 96.3%

COc1cc2cc(Oc3ccc(NC(=O)Nc4cc(C(F)(F)F)cc(C(F)(F)F)c4)cc3)c(C)nc2cc1OCCN1CCCCC1
active: [1] -29.5% | [2] -48.1% | [4] -90.6% | [8] -78.4% | [5] -91.4% | [6] -44.1% | [7] -66.9%

CC(C)c1ccc(NC(=O)Cc2ccc(Nc3ncnc4cc(-c5cnn(CCN(C)C)c5)ccc34)cc2)cc1
inactive: [7] 52.4% [30 µM]
active: [1] -49.1% [30 µM] | [2] -27.5% [30 µM] | [4] -83.1% [30 µM] | [9] -30.6% [30 µM] | [8] -69.7% [30 µM] | [6] -60.6% [30 µM]

CNCCNc1nc2ccccc2c2c(=O)c3cc(F)ccc3oc12
inactive: [1] 22.7% | [2] 47% | [3] 80.4% | [4] 54.8% | [8] 49.6% | [5] 69.3% | [6] 70.6% | [7] 47.8%

Nc1c(C(=O)Nc2ccccc2)sc2nc3c(cc12)CCCCCC3
inactive: [1] 12.6% | [2] 16.4% | [3] 15.3% | [8] 15.3%
active: [9] -4.37% | [5] -34.8% | [7] 1.41%

O=C(Nc1ccc(N2CCCCC2)c(Cl)c1)c1ccc(Br)o1
inactive: [1] 40.8% | [2] 59% | [3] 114% | [9] 107% | [8] 75.1% | [5] 43.6% | [6] 72.8% | [7] 68%

Nc1c(C(=O)c2ccccc2)nnc2ncnn12
inactive: [10] 101% | [2] 107% | [3] 121% | [4] 116% | [9] 98% | [8] 106% | [5] 105% | [6] 106% | [7] 107%

CCCn1nc(-c2ccccc2)c2c(-c3ccccc3)onc2c1=O
inactive: [10] 70.2% | [2] 102% | [3] 87.7% | [4] 79.7% | [9] 83.6% | [8] 72.5% | [5] 91.8% | [6] 67.7% | [7] 68.5%

Nc1nc(N)c(-c2ccc(Cl)cc2)c(/C=C/c2ccc([N+](=O)[O-])cc2)n1
inactive: [10] 67% | [2] 89.2% | [3] 108% | [4] 77.3% | [9] 114% | [8] 22.4% | [5] 75.9% | [6] 60.5% | [7] 68.3%

NC(=O)c1c(NC(=O)c2ccc(C(F)(F)F)cc2Cl)sc2c1CCC(=O)C2
inactive: [2] 10.2%
active: [10] -22.7% | [3] -41.9% | [4] -74.7% | [9] -6.73% | [8] -39.2% | [5] -57.4% | [6] -7.87% | [7] -13.9%

CS(=O)(=O)c1ccc(-c2[nH]c3ccc(F)cc3c2/C=N/NC(N)=S)cc1
inactive: [10] 12% | [2] 20.8% | [3] 28.2% | [4] 50% | [9] 13.4% | [8] 29% | [5] 11.8% | [6] 28% | [7] 11.1%

O=C(C[C@@]1(O)C(=O)Nc2c(Cl)ccc(Cl)c21)c1ccc(C2CC2)cc1
active: [5] -11.9% | [6] 7.19% | [7] 5.4%
inactive: [10] 23.4% | [2] 29.7% | [3] 33.4% | [4] 54.3% | [9] 38.6% | [8] 22.9%

CS(=O)(=O)c1ccc(-c2nc3cc(Cl)ccc3n2CC(=O)N/N=C/c2ccc(Cl)cc2)cc1
active: [10] -17.2%
inactive: [2] 43.6% | [3] 77.4% | [4] 60.1% | [9] 65.8% | [8] 55.6% | [5] 46.5% | [6] 19.2% | [7] 92.8%

COc1ccc(-c2nc3sccn3c2/C=C/C(=O)c2c[nH]c3ccccc23)cc1
inactive: [10] 154% | [2] 63.9% | [3] 63.5% | [4] 42.6% | [9] 79.6% | [8] 79.2% | [5] 68.1% | [6] 74.9% | [7] 59.1%

O=S(=O)(NCCNc1cc(-c2c(-c3cccc(O)c3)nc3sccn23)ccn1)c1ccc(Cl)cc1
inactive: [10] 41.1% | [2] 51.1% | [3] 107% | [4] 40.4% | [9] 75.1% | [8] 54.1% | [5] 64.2% | [6] 63.9% | [7] 87.6%

Nc1ccc(S(=O)(=O)Nc2ccsc2-c2nc(-c3ccccc3)no2)cc1
inactive: [10] 65.8% | [2] 59.7% | [3] 87.5% | [4] 81.9% | [9] 62.3% | [8] 64.7% | [5] 36.8% | [6] 56.4% | [7] 54.6%

CC1(C)C(=O)/C(=C\c2cccnc2)C[C@]2(C)[C@H]3CC=C4[C@@H]5C[C@@](C)(C(=O)O)CC[C@]5(C)CC[C@@]4(C)[C@]3(C)CC[C@@H]12
inactive: [10] 71.5% | [2] 89.7% | [3] 107% | [4] 90.6% | [9] 94.9% | [8] 103% | [5] 98.3% | [6] 99.2% | [7] 102%

C[C@@H](C[C@H](CCOCc1cccnc1)c1ccccc1)c1cc2ccccc2o1
inactive: [10] 75% | [2] 88.6% | [3] 87.8% | [4] 81.6% | [9] 84.7% | [8] 83.8% | [5] 94% | [6] 85.1% | [7] 97.9%

O=C1NN(C(=O)c2ccc(O)cc2)C(c2ccccc2)=N/C1=C\c1cn(-c2ccccc2)nc1-c1ccccc1
inactive: [10] 90% | [2] 97.2% | [3] 94% | [4] 95.3% | [9] 92.6% | [8] 91.5% | [5] 112% | [6] 99.8% | [7] 99.7%

CC[C@@H](C[C@H](CCO)c1ccccc1)c1cc2ccccc2o1
inactive: [10] 90.8% | [2] 91% | [3] 96.7% | [4] 85.3% | [9] 93.9% | [8] 97.8% | [5] 95.7% | [6] 93% | [7] 93.1%

C=C1c2c(C)nn(-c3ccc(S(N)(=O)=O)cc3)c2N(C)C23CC1C1(C)c4c(C)nn(-c5ccc(S(N)(=O)=O)cc5)c4N(C)C(C)(CC12)C3 (stereo not drawn)
inactive: [2] 40.1% | [3] 64% | [4] 39.3% | [9] 57.6% | [8] 49.1% | [5] 41.6% | [6] 54.3% | [7] 79.2%
active: [10] -64%

Cc1ccc(C)c2c1C(=O)OC2=O
inactive: [10] 109% | [2] 106% | [3] 90.6% | [4] 109% | [9] 95.2% | [8] 92% | [5] 115% | [6] 114% | [7] 98.1%

CCN(CC)S(=O)(=O)c1ccc(O)c(NC(=O)c2[nH]c(C)c(C(C)=O)c2CCc2ccc(Cl)cc2)c1
inactive: [10] 28.3% | [2] 37.5% | [3] 92.7% | [4] 15.2% | [9] 37.8% | [8] 45.5% | [5] 24.1% | [6] 49.9% | [7] 50.5%

CCOc1cc(C2C(Cl)C(=O)N2n2cnnc2)ccc1O (stereo not drawn)
inactive: [10] 103% | [2] 95.5% | [3] 106% | [4] 98.2% | [9] 82.4% | [8] 104% | [5] 96.4% | [6] 88.7% | [7] 100%
